Results: PubChem BioAssay AID1159580 (chemical genetic matrix, 2015)
The campaign covered roughly 5,500 compounds. About 2,000 (36%) were called active. Roughly 18% stayed inconclusive and do not appear here. Cut-off read from the data, not from the text of the source: active = normalized growth mostly below about 0.91 (no sharp cut-off); inconclusive = no clear call, values can overlap the other calls; inactive = mostly above about 0.92. The list shows a part of the results.

Assay: chemical genetic growth profiling, strain panel (AID 1159580);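 note: tested at 20 µM; growth read once vehicle control cultures reached saturation at 30 °C; 1 = growth at the plate median or of vehicle wells; lower values mean less growth of the strain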
Conditions: S. cerevisiae deletion strains, growth OD

Measured: normalized growth

COc1ccc(CN2CSC(=S)N(Cc3ccc(OC)cc3)C2)cc1
inactive: locus YAR019C, strain CDC15, hits give low values 0.952 | locus YBL105C, strain PKC1, hits give low values 0.98 | locus YBR135W, strain CKS1, hits give low values 0.972 | locus YBR136W, strain MEC1, hits give low values 0.968 | locus YBR160W, strain CDC28, hits give low values 0.974 | locus YDL017W, strain CDC7, hits give low values 0.981 | locus YDL028C, strain MPS1, hits give low values 0.951 | locus YDL101C, strain DUN1, hits give low values 0.992 | locus YDL108W, strain KIN28, hits give low values 0.955 | locus YDL132W, strain cdc53, hits give low values 0.966 | locus YDL214C, strain PRR2, hits give low values 0.937 | locus YDR052C, strain DBF4, hits give low values 0.975 | locus YDR054C, strain cdc34, hits give low values 0.961 | locus YDR226W, strain ADK1, hits give low values 0.961 | locus YDR477W, strain SNF1, hits give low values 0.958 | locus YER123W, strain YCK3, hits give low values 0.891 | locus YER133W, strain GLC7, hits give low values 0.946 | locus YFL009W, strain cdc4, hits give low values 0.957 | locus YFL029C, strain CAK1, hits give low values 0.95 | locus YFR003C, strain YPI1, hits give low values 0.967 | locus YFR019W, strain FAB1, hits give low values 0.961 | locus YFR028C, strain CDC14, hits give low values 0.957 | locus YGR040W, strain KSS1, hits give low values 0.947 | locus YGR052W, strain FMP48, hits give low values 0.996 | locus YGR092W, strain DBF2, hits give low values 0.864 | locus YHR030C, strain SLT2, hits give low values 0.97 | locus YHR079C, strain IRE1, hits give low values 0.908 | locus YHR082C, strain KSP1, hits give low values 0.999 | locus YHR205W, strain SCH9, hits give low values 0.891 | locus YIL147C, strain SLN1, hits give low values 0.95 | locus YJL095W, strain BCK1, hits give low values 0.981 | locus YJL128C, strain PBS2, hits give low values 0.952 | locus YJL157C, strain FAR1, hits give low values 0.954 | locus YJR016C, strain ILV3, hits give low values 0.965 | locus YJR066W, strain TOR1 (second series), hits give low values 0.94 | locus YJR066W, strain TOR1, hits give low values 0.998 | locus YKL048C, strain ELM1, hits give low values 0.958 | locus YKL067W, strain YNK1, hits give low values 0.954 | locus YKL101W, strain HSL1, hits give low values 0.94 | locus YKL193C, strain SDS22, hits give low values 0.964 | locus YKL203C, strain TOR2, hits give low values 0.989 | locus YLR113W, strain HOG1, hits give low values 0.91 | locus YLR133W, strain CKI1, hits give low values 0.961 | locus YLR403W, strain SFP1, hits give low values 0.927 | locus YML070W, strain DAK1, hits give low values 0.935 | locus YMR001C, strain CDC5, hits give low values 0.978 | locus YMR205C, strain PFK2 (second series), hits give low values 0.945 | locus YMR277W, strain FCP1, hits give low values 0.97 | locus YNL006W, strain LST8, hits give low values 0.945 | locus YNL020C, strain ARK1, hits give low values 0.94 | locus YNL161W, strain CBK1, hits give low values 0.987 | locus YNL183C, strain NPR1, hits give low values 0.951 | locus YNL207W, strain RIO2, hits give low values 0.964 | locus YNL222W, strain SSU72, hits give low values 0.966 | locus YNL307C, strain MCK1 (second series), hits give low values 0.905 | locus YOL078W, strain AVO1, hits give low values 0.967 | locus YOL136C, strain PFK27, hits give low values 0.956 | locus YOR061W, strain CKA2, hits give low values 0.939 | locus YOR119C, strain RIO1, hits give low values 0.985 | locus YOR231W, strain MKK1, hits give low values 0.937 | locus YOR329C, strain SCD5, hits give low values 0.979 | locus YPL031C, strain PHO85, hits give low values 0.95 | locus YPL153C, strain RAD53, hits give low values 0.931 | locus YPL204W, strain HRR25, hits give low values 0.931 | locus YPL209C, strain IPL1, hits give low values 0.966 | locus YPL256C, strain CLN2, hits give low values 0.953 | locus YPR025C, strain CCL1, hits give low values 0.98 | locus YPR106W, strain ISR1, hits give low values 0.983 | locus YPR111W, strain DBF20, hits give low values 0.979 | strain NNK1, hits give low values 0.984 | strain TSCII, hits give low values 0.964
